In PubChem BioAssay (Tox21):
Records with an inconclusive call do not appear. A call without a number means that no potency is given here. The source holds several records for some structures; these can differ, active in one and inactive in another. Calls of active or inactive are those of the source. Unless noted, calls come from the whole dose curve.

Key:
[1] = Nuclear factor erythroid 2-related factor 2/antioxidant responsive element (Nrf2/ARE) small molecule agonists: qHTS cell viability counter screen in human keratinocytes (AID 1919968; active = well fitted curve in the direction sought with a large enough effect in the repeat runs; an effect the other way counts as inactive or inconclusive; note: nearly all actives have a fitted effect of over 55% in size)
In short: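 Measured as CellTiter-Fluor fluorescence, this readout tracks cytotoxicity in the same wells as the ARE-luciferase screen. HaCaT reporter cells (1,500/well) received compounds after a 5 h pre-incubation and were exposed for 23 h.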

[2] = Nuclear factor erythroid 2-related factor 2/antioxidant responsive element (Nrf2/ARE) small molecule agonists: luciferase reporter gene qHTS assay in human keratinocytes (AID 1919969); note: nearly all actives have a fitted effect of over 35% in size; note: potency is the fitted concentration of half-maximal effect
[3] = molecular target: Gonadotropin-releasing hormone receptor (Homo sapiens) (UniProt P30968); experiment: Human gonadotropin-releasing hormone receptor (GnRHR) small molecule agonists, calcium flux assay in GnRHR-HEK293 cells (AID 1920063); note: nearly all actives have a fitted effect of over 35% in size
In short: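 Fluorescence kinetics (480 nm excitation, 540 nm emission; 3 min, 1 s steps) report calcium mobilisation in human GnRHR-HEK293 cells in agonist mode. Dye incubation: 1 h, 37 C.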

[4] = molecular target: KiSS-1 receptor (Homo sapiens) (UniProt Q969F8); experiment: Human kisspeptin (KISS1R) small molecule agonists, calcium flux assay in KISS1R-HEK293 cells (AID 1920064; active = well fitted curve in the direction sought with a large enough effect in the repeat runs; an effect the other way counts as inactive or inconclusive)
In short: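 Measures KISS1R agonism through calcium-sensitive dye fluorescence in stably transfected HEK293 cells, read for 3 min after pin-tool compound delivery; 15-point titrations in triplicate.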

[5] = G protein-coupled receptor (GPCR) small molecule agonists, calcium flux assay: HEK293 wild type cell line counter screen (AID 1920065)
In short: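 Readout: fluorescence at 480 nm excitation/540 nm emission, sampled at 1 s intervals for 3 min. Cells had been cultured 18 h, then dye-loaded 1 h at 37 C before compound or ATP addition.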

[6] = p53 small molecule agonists, cell-based qHTS assay with human liver microsomes (AID 1963577);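 note: p53 response element beta-lactamase reporter cells with liver microsomes plus NADPH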
In short: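 Reporter activation was measured by LiveBLAzer fluorescence intensity in p53RE-bla cells, which had been exposed to compounds for 16 h at 37 C alongside 0.5 mg/mL human liver microsomes and 0.5 mg/mL NADPH (final concentrations).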

[7] = p53 small molecule agonists, cell-based qHTS assay with rat liver microsomes (AID 1963578)
In short: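 Compound in DMSO added to p53RE-bla cells 5 h post-plating; rat microsomes/NADPH 0.5 mg/mL final; 16 h, 37 C; LiveBLAzer 2 h RT.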

[8] = p53 small molecule agonists, cell-based qHTS assay with rat liver microsomes: qHTS cell viability counter screen (AID 1963580); note: nearly all actives have a fitted effect of over 45% in size
In short: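 Intracellular ATP, by CellTiter-Glo luminescence, defines viability. HCT-116 p53RE-bla cells, 4,000 per well, were compound-treated in the presence of rat liver microsomes and NADPH for 16 h at 37 C.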

[9] = p53 small molecule agonists, cell-based qHTS assay: qHTS cell viability counter screen (AID 1963581); note: nearly all actives have a fitted effect of over 45% in size
In short: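 In the same plates used for the p53 bla reporter, HCT-116 cells given compounds for 16 h at 37 C received CellTiter-Glo; luminescence was recorded 30 min later at room temperature.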

[10] = p53 small molecule agonists, cell-based qHTS assay (AID 1963582; active = well fitted activation curve with a large enough effect in the signal ratio in the repeat runs, not every such curve was filed as active; the % refers to the signal ratio)
In short: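 Compounds are pin-transferred in DMSO onto p53RE-bla cells and incubated 16 h at 37 C. The B/G FRET beta-lactamase substrate is then applied for 2 h at RT and fluorescence recorded.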

[11] = molecular target: 5-hydroxytryptamine receptor 2A (Homo sapiens) (UniProt P28223); experiment: 5-hydroxytryptamine receptor 2A (HTR2A) small molecule antagonists, cell-based qHTS assay (AID 1963586); note: nearly all actives have a fitted effect of over 45% in size
In short: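 Antagonist-mode intracellular calcium assay: DOI (4 nM) added after 5 min compound pre-incubation at room temperature to dye-loaded HTR2A-CHO cells. Fluorescence followed for 3 min, sampled every second.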

[12] = molecular target: 5-hydroxytryptamine receptor 2A (Homo sapiens) (UniProt P28223); experiment: 5-hydroxytryptamine receptor 2A (HTR2A) small molecule agonists, cell-based qHTS assay (AID 1963587); note: nearly all actives have a fitted effect of over 30% in size
In short: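 Kinetic calcium-flux fluorescence (2 min, 1 sec intervals) after compound addition in agonist mode. HTR2A-CHO cells were cultured 18 h, then dye-loaded 1 h at 37 C.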

[13] = molecular target: Muscarinic acetylcholine receptor M1 (Homo sapiens) (UniProt P11229); experiment: Cholinergic receptor muscarinic 1 (CHRM1) small molecule antagonists, cell-based qHTS assay (AID 1963588); note: nearly all actives have a fitted effect of over 40% in size; note: potency is the fitted concentration of half-maximal effect
In short: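 CHRM1-CHO calcium-flux assay, antagonist mode. Cells were seeded 18 h, dye-loaded 1 h at 37 C and given compound for 5 min at RT, then acetylcholine was added at 50nM. FDSS fluorescence was read 3 min; 15 concentrations, three runs.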

[14] = molecular target: Muscarinic acetylcholine receptor M1 (Homo sapiens) (UniProt P11229); experiment: Cholinergic receptor muscarinic 1 (CHRM1) small molecule agonists, cell-based qHTS assay (AID 1963589); note: nearly all actives have a fitted effect of over 35% in size; note: potency is the fitted concentration of half-maximal effect
In short: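 Each compound was tested at 15 concentrations across three independent runs on dye-loaded CHO cells stably expressing human CHRM1, reading intracellular calcium fluorescence kinetically at 1 sec intervals.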

[15] = cAMP Responsive Elements (CRE) small molecule agonists, cell-based qHTS assay (AID 1963590)
In short: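 Cell line: CRE-bla HEK 293T; medium DMEM/10% dialyzed FBS/0.1 mM NEAA/1 mM pyruvate/25 mM HEPES; 3 h compound exposure; beta-lactamase FRET readout after 2 h substrate loading at RT.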

[16] = cAMP Responsive Elements (CRE) small molecule antagonists, cell-based qHTS assay (AID 1963591; active = well fitted inhibition curve with a large enough effect in the signal ratio in the repeat runs, not every such curve was filed as active; the % refers to the signal ratio)
In short: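 Inhibition of NKH477-driven (0.25 uM final) CRE-beta-lactamase signal in HEK293T cells, 3 h compound exposure at 37 °C, detected by FRET substrate fluorescence.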

[17] = molecular target: Beta-2 adrenergic receptor (Homo sapiens) (UniProt P07550); experiment: Adrenergic beta2 receptor (ADRB2) small molecule antagonists, cell-based qHTS assay (AID 1963592); note: series mostly up to about 92 µM; nearly all actives have a fitted effect of over 50% in size
In short: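 Cells (CHO, stable ADRB2 overexpression) incubated 18-20hr at 37C; compounds added from DMSO; agonist mix (1nM isoproterenol, 100uM IBMX, 25uM Ro-20-1724) added; 0.5hr RT; d2-cAMP and anti-cAMP-cryptate added; 1hr RT; 665/615 nm read.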

[18] = molecular target: D(2) dopamine receptor (Homo sapiens) (UniProt P14416); experiment: Dopamine D2 receptor (DRD2) small molecule antagonists, cell-based qHTS assay (AID 1963595; active = well fitted inhibition curve with a large enough effect in the signal ratio in the repeat runs, with a control signal flat; the % refers to the signal ratio)
In short: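 Stable D2 receptor HEK293 line, 24 h after seeding. Compound preincubated 10 min, then quinpirole (12 nM) with forskolin analogue NKH477 (200 nM), 30 min, room temperature. Detection by time-resolved FRET of cAMP.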

[19] = molecular target: D(2) dopamine receptor (Homo sapiens) (UniProt P14416); experiment: Dopamine D2 receptor (DRD2) small molecule agonists, cell-based qHTS assay (AID 1963594); note: nearly all actives have a fitted effect of over 35% in size
In short: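 cAMP accumulation in DRD2-HEK293 cells measured by HTRF after 1 h detection; compounds added 10 min before NKH477 (200nM […]) forskolin-analogue stimulation, 30 min at room temperature, with Ro20-1724 present at 0.1 mM final.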

Sequence of KiSS-1 receptor (Homo sapiens) (Q969F8 whole entry, looked up): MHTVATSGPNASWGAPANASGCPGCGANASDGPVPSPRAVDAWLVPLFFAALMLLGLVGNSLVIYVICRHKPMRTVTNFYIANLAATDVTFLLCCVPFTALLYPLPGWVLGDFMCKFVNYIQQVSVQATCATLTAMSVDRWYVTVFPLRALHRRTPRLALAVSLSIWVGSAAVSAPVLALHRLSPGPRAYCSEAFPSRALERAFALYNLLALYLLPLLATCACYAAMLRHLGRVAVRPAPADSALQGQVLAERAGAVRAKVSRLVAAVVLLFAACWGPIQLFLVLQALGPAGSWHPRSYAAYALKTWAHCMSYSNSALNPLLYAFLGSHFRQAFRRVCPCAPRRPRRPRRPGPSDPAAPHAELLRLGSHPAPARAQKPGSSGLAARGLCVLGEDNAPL
Sequence of Beta-2 adrenergic receptor (Homo sapiens) (P07550 whole entry, looked up): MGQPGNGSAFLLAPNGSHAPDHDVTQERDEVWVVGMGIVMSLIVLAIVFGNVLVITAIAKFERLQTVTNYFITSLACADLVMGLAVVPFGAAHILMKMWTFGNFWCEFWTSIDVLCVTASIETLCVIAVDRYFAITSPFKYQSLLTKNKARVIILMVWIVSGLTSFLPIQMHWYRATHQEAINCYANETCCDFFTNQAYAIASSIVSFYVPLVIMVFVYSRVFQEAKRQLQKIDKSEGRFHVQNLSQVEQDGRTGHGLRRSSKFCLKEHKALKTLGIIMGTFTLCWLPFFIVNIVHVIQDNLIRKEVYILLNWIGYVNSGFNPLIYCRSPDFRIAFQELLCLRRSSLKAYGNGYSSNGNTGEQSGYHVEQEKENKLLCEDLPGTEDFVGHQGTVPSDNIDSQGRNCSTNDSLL
Sequence of 5-hydroxytryptamine receptor 2A (Homo sapiens) (P28223 whole entry, looked up): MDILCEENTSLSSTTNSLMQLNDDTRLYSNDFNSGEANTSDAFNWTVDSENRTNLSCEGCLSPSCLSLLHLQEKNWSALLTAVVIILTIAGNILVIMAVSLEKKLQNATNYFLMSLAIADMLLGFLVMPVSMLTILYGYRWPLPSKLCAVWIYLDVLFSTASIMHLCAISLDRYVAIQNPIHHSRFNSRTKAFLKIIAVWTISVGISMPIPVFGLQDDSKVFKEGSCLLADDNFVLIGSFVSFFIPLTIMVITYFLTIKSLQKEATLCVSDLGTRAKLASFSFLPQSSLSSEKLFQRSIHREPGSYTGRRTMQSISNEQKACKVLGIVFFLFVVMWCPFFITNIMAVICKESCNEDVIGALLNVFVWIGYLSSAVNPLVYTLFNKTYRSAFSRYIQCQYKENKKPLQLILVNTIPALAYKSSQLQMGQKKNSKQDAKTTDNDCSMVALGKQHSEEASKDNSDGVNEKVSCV
Sequence of Muscarinic acetylcholine receptor M1 (Homo sapiens) (P11229 whole entry, looked up): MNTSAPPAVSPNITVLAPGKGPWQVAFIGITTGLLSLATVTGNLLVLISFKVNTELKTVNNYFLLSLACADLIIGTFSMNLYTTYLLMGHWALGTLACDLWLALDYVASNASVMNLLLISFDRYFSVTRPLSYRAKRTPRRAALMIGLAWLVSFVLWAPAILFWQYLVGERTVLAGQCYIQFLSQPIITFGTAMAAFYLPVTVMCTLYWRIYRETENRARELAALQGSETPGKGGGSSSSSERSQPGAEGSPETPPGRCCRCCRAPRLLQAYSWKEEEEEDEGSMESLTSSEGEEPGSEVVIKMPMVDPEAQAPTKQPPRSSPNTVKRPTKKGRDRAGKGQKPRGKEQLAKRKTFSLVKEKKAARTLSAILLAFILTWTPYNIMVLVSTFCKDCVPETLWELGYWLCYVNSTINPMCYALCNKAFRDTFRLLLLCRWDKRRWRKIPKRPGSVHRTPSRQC
Sequence of D(2) dopamine receptor (Homo sapiens) (P14416 whole entry, looked up): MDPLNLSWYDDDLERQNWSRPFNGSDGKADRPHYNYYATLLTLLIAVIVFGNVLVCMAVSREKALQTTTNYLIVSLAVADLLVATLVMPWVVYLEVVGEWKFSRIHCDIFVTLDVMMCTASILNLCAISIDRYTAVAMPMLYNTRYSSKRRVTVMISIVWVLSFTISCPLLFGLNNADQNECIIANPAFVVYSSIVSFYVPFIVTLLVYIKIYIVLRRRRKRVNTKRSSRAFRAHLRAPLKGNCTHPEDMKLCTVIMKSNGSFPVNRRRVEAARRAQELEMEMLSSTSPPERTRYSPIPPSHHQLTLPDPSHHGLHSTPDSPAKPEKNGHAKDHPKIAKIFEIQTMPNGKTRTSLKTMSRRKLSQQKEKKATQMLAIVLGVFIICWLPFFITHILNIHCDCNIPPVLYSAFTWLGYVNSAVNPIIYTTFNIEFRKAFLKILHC
Sequence of Gonadotropin-releasing hormone receptor (Homo sapiens) (P30968 whole entry, looked up): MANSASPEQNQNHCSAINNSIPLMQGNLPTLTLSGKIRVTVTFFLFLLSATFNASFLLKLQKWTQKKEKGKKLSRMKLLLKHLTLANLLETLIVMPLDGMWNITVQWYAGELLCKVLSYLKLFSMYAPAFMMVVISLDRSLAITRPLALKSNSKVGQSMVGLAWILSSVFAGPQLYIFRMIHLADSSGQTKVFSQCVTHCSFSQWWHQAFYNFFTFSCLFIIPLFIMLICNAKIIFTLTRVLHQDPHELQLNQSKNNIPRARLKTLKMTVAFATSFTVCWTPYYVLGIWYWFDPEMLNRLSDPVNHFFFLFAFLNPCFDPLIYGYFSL

Compound	Potency [1]	Potency [2]	Potency [3]	Potency [4]	Potency [5]	Potency [6]	Potency [7]	Potency [8]	Potency [9]	Potency [10]	Potency [11]	Potency [12]	Potency [13]	Potency [14]	Potency [15]	Potency [16]	Potency [17]	Potency [18]	Potency [19]
COc1ccc2c3c1O[C@H]1[C@@H](O)C=C[C@H]4[C@@H](C2)N(C)CC[C@@]341	inactive	23.9 µM (active) and inactive	inactive	inactive	inactive	inactive	inactive	inactive	inactive	inactive	inactive	inactive	inactive	inactive	inactive	inactive	inactive	inactive	
N#Cc1ccncc1	inactive	inactive	inactive	inactive	inactive	inactive	inactive	inactive	inactive	inactive		inactive	inactive	inactive	inactive	inactive	inactive	inactive	
CCCC[N+]1(C)CCCC1 (tested in a mixture with another compound)	inactive	inactive	inactive	inactive	inactive	inactive	inactive	inactive	inactive	inactive	inactive	inactive	9.54 µM (active)	4.96 µM (active)	inactive	inactive	inactive	inactive	inactive
CC(=O)CCC(C)=O	inactive	inactive	inactive	inactive	inactive	inactive	inactive	inactive	inactive	inactive	inactive	inactive	inactive			inactive	inactive		inactive
O=C(O)C(F)(F)C(F)(F)C(F)(F)C(F)(F)C(F)(F)C(F)(F)C(F)(F)C(F)(F)C(F)(F)C(F)(F)F	inactive	inactive	inactive	inactive	inactive	inactive	inactive	inactive	inactive	inactive			inactive	inactive	inactive	inactive	inactive	inactive	inactive
CCC(C)(C#N)N=NC(C)(C#N)CC (configuration not stated)	inactive	inactive	inactive	inactive	inactive	inactive	inactive	inactive		inactive	inactive	inactive	inactive	inactive	inactive	inactive	inactive	inactive	inactive
O=C(NCNC(=O)NC1C(=O)NC(=O)N1CO)NC1C(=O)NC(=O)N1CO (configuration not stated)	inactive	inactive	inactive	inactive	inactive	inactive	inactive	inactive	inactive	inactive	inactive	inactive	inactive		inactive	inactive	inactive	inactive	inactive
CC(C)(C)C(=O)Cl	inactive	inactive	inactive	inactive	inactive	inactive	inactive	inactive	inactive	inactive	inactive		inactive		inactive	inactive		inactive	inactive
CCc1cc(C)cc(CC)c1-c1c(OC(=O)C(C)(C)C)n2n(c1=O)CCOCC2	inactive	inactive	inactive	inactive	inactive	inactive	inactive	inactive	inactive	inactive	inactive	inactive	inactive	inactive	inactive	inactive	inactive	inactive	inactive
O=Cc1ccccc1	inactive	inactive	inactive	inactive	inactive	inactive	inactive	inactive	inactive	inactive			inactive	inactive	inactive	inactive	inactive	inactive	inactive
CN(CCCC(=O)c1cccnc1)N=O	inactive	inactive	inactive	inactive	inactive	inactive	inactive			inactive	inactive	inactive		inactive		inactive	inactive	inactive	
N#CC(c1ccccc1)c1ccccc1	inactive	inactive	inactive	inactive	inactive	inactive	inactive	inactive			inactive	inactive	inactive	inactive	inactive	inactive	inactive	inactive	
Cl/C=C/Cl	inactive	inactive	inactive	inactive	inactive	inactive	inactive	inactive	inactive	inactive	inactive		inactive	inactive	inactive	inactive	inactive	inactive	inactive
O=C(CBr)c1ccc(O)cc1	inactive	68.6 µM (active)	inactive	inactive	inactive	inactive	inactive	inactive	inactive	inactive	inactive		inactive		inactive	inactive	inactive		inactive
Nc1ccc(Cl)cc1	inactive	inactive	inactive	inactive	inactive	inactive	inactive	inactive	inactive		inactive	inactive	inactive	inactive	inactive	inactive	inactive	inactive	inactive
